According to PubChem BioAssay (NCATS):
Several values for one entry are separate records, joined by “and”; a condition that tells them apart may be missing. Equal entries are not always repeated. Records with an inconclusive call do not appear. A number with no mark means an inactive call. Activity calls are given as the source filed them. The call rests on the fitted dose curve; in most records, active means well fitted inhibition curve with a large enough effect; inconclusive means small, poorly fitted or top-dose-only effect; inactive means flat fitted curve, though single readings scatter.
On the % scale 0 is the no-effect control and ±100 the full control effect; potency means the concentration at half of the fitted maximal effect.

The compounds below were run on KB-3-1 (assay: Cytotoxic Profiling of Annotated Libraries Using Quantitative High-Throughput Screening (AID 1296008; further: nearly all actives have a fitted effect of over 60% in size)). Conditions: Five cell lines viability, CellTiter-Glo ATP luminescence, 48-72 h; max response: hits give low values.
How it was run: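 Cytotoxicity was measured as CellTiter-Glo ATP luminescence, read after 10 min at room temperature. Compound treatment of the cells lasted 48 or 72 hr at 37 degrees Celsius in a qHTS format.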
With `CCC(C)C(C(=O)OCC[N+](C)(CC)CC)c1ccccc1` (centres undefined) the max response was -5.4%. `NCCCC(=O)O` showed a max response of 2.75%. Compound `CC(=O)OC[C@H]1O[C@@H](O[C@H]2[C@H](O)[C@@H](OC(=O)c3ccccc3C(=O)O)[C@H](O)O[C@@H]2COC(C)=O)[C@H](O)[C@@H](OC(=O)c2ccccc2C(=O)O)[C@@H]1O` has a max response of -12.2%. Compound `CC1(S(=O)(=O)O)CC(=O)c2ccccc2C1=O` (centres undefined) has a max response of 5.99%. With `C=C1CC2C3CCC4=CC(=O)C=C[C@]4(C)[C@@]3(F)[C@@H](O)C[C@]2(C)[C@@]1(O)C(=O)COC(C)=O` (some centres undefined) the max response was 3%. `c1cnc2cc3c(cc2n1)[C@@H]1CNC[C@H]3C1` showed a max response of -10.7%. In the case of `CCCCCCCCCCCCCCCC(=O)O[C@@H]1CC(C)=C(/C=C/C(C)=C/C=C/C(C)=C/C=C/C=C(C)/C=C/C=C(C)/C=C/C2=C(C)C[C@@H](OC(=O)CCCCCCCCCCCCCCC)CC2(C)C)C(C)(C)C1`, the max response is reported as -27.5%. For `C[N+](C)(CCCCCC[N+](C)(C)C1c2ccccc2-c2ccccc21)C1c2ccccc2-c2ccccc21`, the max response was -17.2%. Work on `CCOC(=O)c1csc(Nc2ccc(Cl)cc2)n1` yielded a max response of -19%. In the case of `CCC(CN)CC(C)CCNCC(O)CNCC(C)CC(CC)CN` (centres undefined), the max response is reported as -5.63%. In the case of `CC#CCC(C)[C@H](O)/C=C/[C@@H]1[C@H]2C/C(=C/CCCC(=O)O)C[C@H]2C[C@H]1O` (some centres undefined), the max response is reported as -19%. `CCCC1([C@H](O)C/C=C/[C@H]2[C@H](O)CC(=O)[C@@H]2CCCCCCC(=O)OC)CCC1` was tested, and the max response was -18.2%. With `OC(CN1CCCCC1)c1cc(-c2ccccc2)on1` (centres undefined) the max response was -12.7%. In the case of `NCCCNCCCCNC(=O)C(O)NC(=O)CCCCCCN=C(N)N` (centres undefined), the max response is reported as -11.3%. For `NCCC[C@H](N)C(=O)O`, the max response was -6.2%. For `C[C@H](CSC(=O)c1ccccc1)C(=O)N1C[C@@H](Sc2ccccc2)C[C@H]1C(=O)O`, the max response was -1.05%. In the case of `CCCCOC(=O)C(=O)Nc1cccc(-c2nn[nH]n2)c1`, the max response is reported as -17%. In the case of `NCCCC[C@H](NC(=O)[C@@H]1CCCN1C(=O)[C@@H]1CSSC[C@H](N)C(=O)N[C@@H](Cc2ccccc2)C(=O)N[C@@H](Cc2ccccc2)C(=O)N[C@@H](CCC(N)=O)C(=O)N[C@@H](CC(N)=O)C(=O)N1)C(=O)NCC(N)=O`, the max response is reported as -12.7%. `COC(=O)C[C@](O)(CCCC(C)(C)O)C(=O)O[C@@H]1C(OC)=CC23CCCN2CCc2cc4c(cc2[C@H]13)OCO4` (some centres undefined) was tested, and the Potency was 0.058 µM (active). With `COC1=C(C(=O)O)N2C(=O)[C@@H](NC(=O)[C@H](N)C3=CCC=CC3)[C@H]2SC1` the max response was -6.73%. Work on `CC(C)(C)[C@H](NC(=O)c1ccc(N)c(Cl)c1)C(=O)N1CCC[C@H]1C(=O)N[C@H](C#N)CC(=O)O` yielded a max response of 5.39%. `COc1cc(C[C@@H]2NCCc3cc(O)c(O)cc32)cc(OC)c1OC` was tested, and the max response was -8.11%. Compound `CC(C(=O)O)c1ccc(C2CCCCC2)c2ccccc12` (centres undefined) has a max response of -20.6%. Work on `CC(C)(C)NC(=O)[C@H]1CC[C@H]2[C@@H]3CC=C4C=C(C(=O)O)CC[C@]4(C)[C@H]3CC[C@]12C` yielded a max response of -6.72%. With `O=C(OCCO)c1ccccc1O` the max response was -5.64%. Work on `Nc1ncnc(Nc2ccc(Cl)cc2)n1` yielded a max response of -7.22%. `CN=C(NC)NCc1ccccc1` was tested, and the max response was -10.8%. In the case of `CCN(CC)CCOC(=O)c1ccc(N)cc1Cl`, the max response is reported as 1.25%. `COCc1c(Cl)ccc2c1CC[C@H]2c1ncc[nH]1` showed a max response of -11.1%. For `CC(C)(S)C(=O)N[C@@H](CS)C(=O)O`, the max response was -0.209% and -15.2%. With `C1CNCCN1` the max response was -7.97%. For `O=C(Cn1cnnn1)N[C@@H]1C(=O)N2C(C(=O)O)=C(CSc3nncs3)CS[C@H]12`, the max response was -22.7% and -13.7%. `Oc1cccc(-c2c3nc(c(-c4cccc(O)c4)c4ccc([nH]4)c(-c4cccc(O)c4)c4nc(c(-c5cccc(O)c5)c5ccc2[nH]5)CC4)C=C3)c1` was tested, and the Potency was 16.4 µM (active). Work on `Cc1ccc(-c2ncccn2)c(C(=O)N2C[C@H](COc3ccc(F)cn3)CC[C@H]2C)c1` yielded a max response of 1.72%. For `CCC(=O)OCC(=O)[C@@]1(OC(=O)CC)[C@@H](C)C[C@H]2[C@@H]3CCC4=CC(=O)C=C[C@]4(C)[C@@]3(Cl)[C@@H](O)C[C@@]21C`, the max response was -12.3%. `COC[C@H](c1ccc(C(F)(F)F)cc1)N1CCN(C2(C)CCN(C(=O)c3c(C)ncnc3C)CC2)C[C@H]1C` gave a max response of -20%. Compound `CCCCCCCCCCCCCCCC(=O)OCCC1CCN(CCCN2c3ccccc3Sc3ccc(S(=O)(=O)N(C)C)cc32)CC1` has a max response of -4.82%. Work on `O=C1O[C@H]2[C@H](O)[C@@H]1OC(O)[C@H]2O` (some centres undefined) yielded a max response of -7.29%. `O=C(Nc1nnc(-c2ccc3c(c2)OCCO3)o1)C1CCCCC1` was tested, and the max response was 6.45%.
